Source: PubChem
LmPK inh – inhibitors of Leishmania mexicana pyruvate kinase; hit rate 0.37% among 290,000; Q27686; Potency, µM (highest dose often 57.5 µM), inactives show top-dose activity change, negative = inhibition, usual class: inhibitors; purified LmPK, Kinase-Glo ATP luminescence, 1 h; further: potency means the concentration at half of the fitted maximal effect; on the % scale 0 is the no-effect control and ±100 the full control effect
Target sequence (Q27686 whole entry, looked up): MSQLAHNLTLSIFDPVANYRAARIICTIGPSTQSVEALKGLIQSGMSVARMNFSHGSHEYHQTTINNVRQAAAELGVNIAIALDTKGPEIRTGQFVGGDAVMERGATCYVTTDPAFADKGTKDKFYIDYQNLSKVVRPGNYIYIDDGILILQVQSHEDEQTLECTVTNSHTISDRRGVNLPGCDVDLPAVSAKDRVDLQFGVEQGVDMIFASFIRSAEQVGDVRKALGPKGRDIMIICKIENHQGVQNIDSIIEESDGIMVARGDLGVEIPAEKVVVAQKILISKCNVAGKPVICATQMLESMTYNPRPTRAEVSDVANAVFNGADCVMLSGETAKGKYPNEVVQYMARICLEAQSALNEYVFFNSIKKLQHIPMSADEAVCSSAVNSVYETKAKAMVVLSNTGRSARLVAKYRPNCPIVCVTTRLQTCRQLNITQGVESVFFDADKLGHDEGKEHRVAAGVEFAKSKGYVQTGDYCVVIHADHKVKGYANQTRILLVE
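ATP generated from ADP (0.1 mM) and PEP (0.5 mM) by 0.1 nM LmPK over 1 h at room temperature (pH 7.2 imidazole buffer) was detected by coupled luciferase luminescence. Values were normalized to uninhibited and no-enzyme wells.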
FBPA Giardia inh – Giardia lamblia aldolase inhibition. Potency, µM (doses to about 59.6 µM), inactives show at the highest dose activity, negative = inhibition, hits mostly inhibitors. AID 2451. purified Giardia FBPA. A8B2U2. hit rate 0.71% among 290,000; further: potency means the concentration at half of the fitted maximal effect; on the % scale 0 is the no-effect control and ±100 the full control effect; nearly all actives have a fitted effect of over 55% in size
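Giardia FBPA (40 nM reagent) was preincubated 10 min at RT with compound (up to 57.5 uM final), then substrate plus GAPDH/TPI/NAD/arsenate coupling system with diaphorase/resazurin was added; resorufin fluorescence (525/598 nm) was read after 20 min.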
RE007 growth inh – less growth of the S. pombe RE007 Vpr strain; S. pombe RE007 Vpr strain, BacTiter-Glo ATP luminescence, 24 h; Potency, µM (doses to about 92.2 µM), for inactives: at the top dose activity change, negative = less growth, most hits filed as inhibitors; hit rate 0.21% among 360,000; AID 651644; active means well fitted falling curve with a large enough effect; inconclusive means small, poorly fitted or top-dose-only effect; inactive means no such curve, though single readings can be large or run the other way; further: potency means the concentration at half of the fitted maximal effect; on the % scale 0 is the no-effect control and ±100 the full control effect; nearly all actives have a fitted effect of over 50% in size
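Fission yeast RE007 carrying one integrated HIV-1 vpr copy, seeded at OD 0.01 in PMG+AL medium with 23 nL pinned compound. Grown 24 h at 30 degrees; viability read by BacTiter-Glo luminescence after 5 min.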
Shiga inhibitor – Shiga toxin inhibition; inhibition, % at 38.7 µM; Vero cells, Shiga toxin protein synthesis inhibition reporter; AID 2315; hit rate 9.2% among 290,000; in the data active means inhibition mostly above about 28%, no sharp cut-off; inactive means mostly below about 43%; further: 0% is about no effect
TbPYK inhibitor – blocks Trypanosoma brucei pyruvate kinase. AID 624173. hit rate 0.12% among 410,000. Potency, µM (highest dose often 76.8 µM), inactives show top-dose activity, negative = inhibition, hits mostly inhibitors. Q57TT1. TbPYK enzyme, Kinase-Glo Plus ATP luminescence, 45 min; further: potency means the concentration at half of the fitted maximal effect; on the % scale 0 is the no-effect control and ±100 the full control effect; nearly all actives have a fitted effect of over 50% in size
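Assay buffer: 50 mM TEA pH 7.2, 100 mM KCl, 10 mM MgCl2, 0.05% BSA, 0.01% Tween-20. Pyruvate kinase from T. brucei plus substrate met compound, then ADP (130 uM final). Luminescence was read post 45 min RT.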
CHX counter – affects cycloheximide protein synthesis inhibition readout, counter-screen; hit rate 12% among 300,000; cell reporter, cycloheximide protein synthesis inhibition counterscreen; AID 2314; max response, %; in the data active means max response mostly above about 13%, no sharp cut-off; inactive means mostly below about 14%; further: read at 38.3 µM for the half of the compounds with a filed dose; 0% is about no effect
Active calls of the source: *; ? = inconclusive; . = no result shown; [ ] = dose if it differs, or a comment. The full list was thinned out, with hits kept by preference. Unless noted, the call rests on the fitted dose curve; in most records, active means well fitted curve in the direction sought with a large enough effect; inconclusive means small, poorly fitted or top-dose-only effect, or another doubt; inactive means no such curve, though single readings can be large; an effect the other way counts as inactive or inconclusive.

SMILES | LmPK inh | FBPA Giardia inh | RE007 growth inh | Shiga inhibitor | TbPYK inhibitor | CHX counter
CC(=O)Nc1ccc(Nc2nc(-c3sc(NC(C)=O)nc3C)cs2)cc1 | -1% | -18% | 0% | -3 | -17% | -2
COc1cc(NCCCCCCCN)c2ncccc2c1 | 3% | ? | 44% | -6 | -5% | 1
CC(C)OCCCNC(=O)c1ccncc1 | -8% | 1% | 8% | 7 | 1% | -5
CCSC1=NCCN1C(=O)Cc1ccc(-c2ccccc2)cc1 | -3% | -2% | ? | -6 | -10% | 8
CCOC(=O)c1ccc2nc(NC(=O)c3cccs3)sc2c1 | ? | -2% | -10% | 44* | -3% | 39*
O=C(N[C@@H]1CC[C@@H](CCn2cc(-c3ccccc3)nn2)O[C@@H]1CO)c1cnccn1 | . | . | 8% | . | . | .
O=C(CSc1nc(-c2ccc(F)cc2)cs1)N1CCOCC1 | -5% | 0% | 7% | 77 | -9% | 45*
Cc1ccc(C)c(OCc2nnc(N)s2)c1 | -2% | 7% | 22% | -7 | -6% | 2
COC(CNC(=O)c1ccc2c(c1)ncn2-c1ccc(F)c(F)c1)OC | -1% | 4% | -9% | 29 | 2% | 13
CCN(CC)S(=O)(=O)c1cccc(C(=O)N2CCCc3ccccc32)c1 | -6% | 12% | 3% | 38* | -3% | 21*
CCc1c(C)nc2ncnn2c1Nc1ccc(C(C)=O)cc1 | 3% | 4% | 8% | 109* | 1% | 46*
COc1ccc2cc(C(=O)NCc3ccc4c(c3)CCN4C(=O)c3ccccc3)[nH]c2c1 | . | . | . | . | -5% | .
COc1ccc(C(=O)NNc2ncnc3c2cnn3-c2ccc(C)cc2C)cc1 | . | . | . | . | -1% | .
CCCCn1c(=O)[nH]c(=O)c2c(C(=O)OCC)cc(-c3cccs3)nc21 | 0% | 1% | -12% | -5 | -2% | -3
Cc1ccc(C(=O)/C=C/Nc2ccc([N+](=O)[O-])cc2Br)cc1 | 5% | 9% | -3% | 77* | -11% | 67*
CC(=O)Nc1cccc(NC(=O)c2ccc(C(=O)Nc3cccc(NC(C)=O)c3)nc2)c1 | 3% | -9% | -4% | 2 | -4% | 10
COc1ccc(Cc2c(-c3ccc(F)cc3)nc3c4ccccc4ccn23)c(C)c1 | . | . | -17% | . | 1% | .
CC(C)CNC(=O)c1ccc(NC(=O)c2cccs2)cc1 | -8% | 5% | . | 62* | -2% | 27*
CC(Cc1cnccn1)NC(=O)c1cc(COc2ccc(F)cc2F)on1 (stereo unspecified) | 0% | 6% | 3% | -15 | -17% | 9
CCOC(=O)c1c(Nc2ccccc2)sc(/C=C2\C=Nc3ccccc32)c1O | 0% | -4% | 1% | -3 | -8% | -3
COc1ccc(N2Cc3ccc(OC)c(OC)c3C2=O)cc1 | 5% | 0% | 6% | 76* | 1% | 48*
CN(C)CCCNc1ncnc2c1cnn2-c1ccccc1 | -1% | -6% | -1% | 72* | -8% | 49*
N#Cc1cc2cc3c(cc2nc1SCC(=O)N1CCOCC1)OCO3 | -3% | 15% | -18% | 83* | 1% | 28*
COc1ccc(OC)c(NC(=O)c2cnn(-c3ccccc3)c2C)c1 | -5% | -3% | -12% | 27 | -4% | 8
O=C(Nc1ccccn1)c1ccc(-c2ccccc2)cc1 | -5% | -21% | -26% | 7 | -9% | 0
SMILES | LmPK inh | FBPA Giardia inh | RE007 growth inh | Shiga inhibitor | TbPYK inhibitor | CHX counter
CCOC(=O)c1ccc(NC(=O)c2cc3ccccc3o2)cc1 | -8% | -4% | 7% | 41* | -5% | 32*
O=C(N/N=C/c1cccnc1)c1ccc2c(c1)OCCO2 | -9% | -2% | -6% | 42* | 6% | 42*
Cc1cc(C)c(-c2cc([C@H](C)O/N=C3/[C@H]4OC4[C@@H](O)[C@H]4[C@H]3CCn3c(=O)n(-c5ccccc5)c(=O)n34)on2)c(C)c1 (stereo partly specified) | . | -5%[12.9 µM] | . | . | . | .
COc1cc(Cl)ccc1OCc1cc(C(=O)N(C)Cc2nnc(C)o2)no1 | -1% | . | -1% | 17 | -7% | 35*
O=C(CN1C(=O)CCC1=O)Nc1nc(-c2ccc3ccccc3c2)cs1 | 1% | -7% | 5% | 96* | -3% | 40*
CCN1C(=O)NC(c2ccccc2)C1=O (stereo unspecified) | . | . | 2% | . | 3% | .
O=C(COc1ccc(Br)cc1Cl)N1CCN(c2ccccn2)CC1 | -11% | . | -2% | -23 | -8% | -3
CCOc1ccc(OCc2ccc(C(=O)N/N=C(\C)c3ccccn3)cc2)cc1 | -3% | 12% | ? | 62 | 8% | 40*
Cc1csc(NC(=O)CCCC(=O)c2ccccc2)n1 | -2% | -8% | 2% | 50* | -13% | 22*
CCOC(=O)/C=C/C(=O)OCC(=O)NCc1ccccc1 | -1% | -2% | -18% | 9 | -2% | 16*
COc1ccc(S(=O)(=O)Nc2cccc(-c3ccc(N4CCC(C)CC4)nn3)c2)c(OC)c1 | . | . | . | . | -5% | .
S=C1NNC2(CC3CC2C2CCCC32)NN1 (stereo unspecified) | 2% | ? | 4% | 22 | -19% | 16*
COCCNC(=O)Nc1cc(C(=O)NCc2ccc(C(C)C)cc2)ccc1N1CCCC1 | . | . | . | . | 1% | .
CC(=O)c1cccc(NC(=O)Cc2cccs2)c1 | 1% | -4% | -7% | 19 | -1% | 10
O=C(CSc1ccccc1)Nc1ccncc1 | -3% | 1% | -15% | 28 | -3% | 12*
COCCNC(=O)C1(C)CCCN(C(=O)c2cc(C)oc2C)C1 (stereo unspecified) | . | . | 29% | . | 1% | .
Cc1ccc(NC(=O)Nc2ccc3nc(N4CCN(C)CC4)cc(C)c3c2)cc1F | . | . | . | . | -9% | .
Cc1cccc(NC(=O)c2cnc3scc(C)n3c2=O)c1 | 1% | 10% | -16% | 26* | 0% | 19*
CCc1cc(CNC(=O)CCc2nnc(CCCc3ccccc3)o2)on1 | -12% | 5% | 5% | 79* | -1% | 58*
CN(C)/C=N/c1nc2ccc3c(c2s1)CCCC3 | -3% | -15% | -14% | 87* | 7% | 36*
COc1ccc(N=c2ssnc2Cl)cc1 | -8% | ? | ? | 37* | -18% | 18*
C[C@@H]1CCN(C(=O)[C@H](CCCNC(=N)N)NS(=O)(=O)c2cccc3c2NC[C@H](C)C3)[C@@H](C(=O)O)C1 | . | . | . | . | 1% | .
O=C(Nc1nnc(SCc2ccc(F)cc2)s1)c1cnccn1 | -1% | 3% | -14% | -6 | -7% | 14
COc1ccc(-c2nc(C#N)c(N3CCC(C)CC3)o2)cc1 | 0% | -13% | -5% | 13 | -14% | 16*
